Assay results from ChEMBL document CHEMBL3433997, “St. Jude Leishmania screening dataset” (2016).

Columns and labels:
Format in all cases: functional
[1] = target: Solute carrier family 2, facilitated glucose transporter member 1 (Homo sapiens) (UniProt P11166); experiment: ST_JUDE_LEISH: Cytotoxicity at 2uM final concentration against transgenic Leishmania Mexicana promastigotes LmGLUT1 that are glucose transport deficient and complemented with the human glucose transporter GLUT1. Activity is measured by DNA content using SYBR green in vitro
[2] = target: Hexose transporter 1 (Plasmodium falciparum) (UniProt O97467); experiment: ST_JUDE_LEISH: Cytotoxicity at 2uM final concentration against transgenic Leishmania Mexicana promastigotes LmPfHT that are glucose transport deficient and complemented with the Plasmodium falciparum hexose transporter. Activity is measured by DNA content using SYBR green in vitro
[3] = target: Glucose transporter (Leishmania mexicana) (UniProt O61059); experiment: ST_JUDE_LEISH: Cytotoxicity at 2uM final concentration against transgenic Leishmania Mexicana promastigotes LmGT2 that are glucose transport deficient and complemented with the L. Mexicana glucose transporter 2. Activity is measured by DNA content using SYBR green in vitro

Sequence of Solute carrier family 2, facilitated glucose transporter member 1 (Homo sapiens) (P11166 whole entry): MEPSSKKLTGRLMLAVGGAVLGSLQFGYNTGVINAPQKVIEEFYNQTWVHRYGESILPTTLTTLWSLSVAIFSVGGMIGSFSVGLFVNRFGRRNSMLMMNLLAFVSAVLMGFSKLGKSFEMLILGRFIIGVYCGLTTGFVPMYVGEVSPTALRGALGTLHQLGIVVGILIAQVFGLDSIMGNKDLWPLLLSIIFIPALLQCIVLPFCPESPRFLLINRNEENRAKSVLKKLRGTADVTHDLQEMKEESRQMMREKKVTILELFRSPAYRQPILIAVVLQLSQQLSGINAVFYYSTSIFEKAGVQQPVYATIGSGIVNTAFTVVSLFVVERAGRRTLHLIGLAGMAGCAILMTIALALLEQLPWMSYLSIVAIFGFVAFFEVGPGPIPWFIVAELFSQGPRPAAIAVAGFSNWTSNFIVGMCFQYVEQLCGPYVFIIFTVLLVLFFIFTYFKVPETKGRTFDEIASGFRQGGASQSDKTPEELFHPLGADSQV

Structure (SMILES) | inhibition [1] [%] | inhibition [2] [%] | inhibition [3] [%]
COc1cccc(C(=O)NCc2cccs2)c1Oc1ccccc1 | 13.2 | 12.2 | 11
COc1cccc(C(=O)C2CC2CN(C)CCC(O)c2ccc(Cl)c(Cl)c2)c1 (stereo unspecified) | 3.35 | 3.48 | 4.04
O=C(Nc1cc(F)cc(F)c1)N1CCOC(CCN2CCC(c3ccccc3)CC2)(c2ccc(Cl)c(Cl)c2)C1 (stereo unspecified) | 4.27 | 2.5 | 2.87
CCOC(=O)c1ccc(NC(=O)N[C@H]2CCN(CCCCCNC(=O)/C=C/c3ccc(Cl)c(Cl)c3)C2)cc1 | 4.4 | 2.51 | 5.84
NS(=O)(=O)c1ccc(CNc2ccc3ncc(-c4ccc(OC(F)(F)F)cc4)n3n2)cc1 | 4.71 | 4.62 | 4.53
CS(=O)(=O)CCNCc1ccc(-c2cc3c(Nc4ccc(OCc5cccc(F)c5)c(Cl)c4)ncnc3s2)[nH]1 | 0.33 | 0.24 | 0.92
CN1CCN(c2ccc(-c3cccc(NC(=O)c4ccc5ccccc5c4)c3)nn2)CC1 | 14 | 10.9 | 7.19
CCCNc1ccc2nccc(CCN3CCC(NCc4ccc5c(c4)NC(=O)CS5)CC3)c2n1 | 0.84 | 3.1 | 2.43
O=C1NC(=O)C(c2cccc(NC(=O)c3ccncc3)c2)=C1c1ccccc1 | 1.05 | 1.65 | -4.34
O=C(/C=C/c1ccc(Cl)cc1)NCCCCCN1CCC(c2c[nH]c3ccccc23)CC1 | 3.62 | 3.59 | 0.35
CN(C)c1cccc2c1nc(-c1ccc3c(c1)CCO3)n2CCNCc1ccccc1 | 11.7 | 8.56 | 5.57
Cc1cc(N(C)CCCN(C)C)nc(Nc2ccc(Cl)cc2)n1 | -1.04 | 1.73 | -0.32
